A short description of test [1]: A CellTox Green Cytotoxicity Assay to monitor cytotoxicity in HEK293 cells - 32 hour (AID 1224881). Note: nearly all actives have a fitted effect of over 40% in size. Note: potency is the fitted concentration of half-maximal effect. Summed up: (§1)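 Read-out: fluorescence of a cell-impermeant cyanine dye staining DNA of dead cells, proportional to cytotoxicity. HEK293, 600 cells/well with reagent, compound (23 nL DMSO) added after 5 h; reads at 0, 8, 16, 24, 32, 40 h.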
The nature of test [2]: A CellTox Green Cytotoxicity Assay to monitor cytotoxicity in HepG2 cells - 0 hour (AID 1224882). Note: nearly all actives have a fitted effect of over 35% in size. The method in brief:
(§2)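 HepG2, 600 cells/well premixed w/ CellTox Green; 5 h settle, 37 C/5% CO2; pintool cpd add (DMSO); 37 C, 40 h; fluorescence read at 0, 8, 16, 24, 32, 40 h.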

The nature of test [3]: A CellTox Green Cytotoxicity Assay to monitor cytotoxicity in HepG2 cells - 32 hour (AID 1224883). Note: nearly all actives have a fitted effect of over 50% in size. Note: potency is the fitted concentration of half-maximal effect. The method in brief: as §2
Test [4] in a line: A CellTox Green Cytotoxicity Assay to monitor cytotoxicity in HEK293 cells - 8 hour (AID 1224884). Note: nearly all actives have a fitted effect of over 35% in size. Note: potency is the fitted concentration of half-maximal effect. Summed up: as §1
The nature of test [5]: qHTS RealTime-Glo MT Cell Viability Assay in HepG2 cells - 16 hour (AID 1224885). Note: nearly all actives have a fitted effect of over 50% in size. Note: potency is the fitted concentration of half-maximal effect. The method in brief: (§3)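 Viability was tracked continuously by NanoLuc luminescence from prosubstrate reduced by living HepG2 cells, at successive time points over 40 h of compound exposure. Cells with reagent were preincubated 5 h at 37 °C before compound addition.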
Test [6] can be described thus: A CellTox Green Cytotoxicity Assay to monitor cytotoxicity in HEK293 cells - 16 hour (AID 1224888). Note: nearly all actives have a fitted effect of over 35% in size. Note: potency is the fitted concentration of half-maximal effect. Summed up:
as §1

A short description of test [7]: qHTS RealTime-Glo MT Cell Viability Assay in HepG2 cells - 0 hour (AID 1224889). Note: nearly all actives have a fitted effect of over 50% in size. The method in brief:
as §3

The nature of test [8]: A CellTox Green Cytotoxicity Assay to monitor cytotoxicity in HepG2 cells - 8 hour (AID 1224890). Note: nearly all actives have a fitted effect of over 45% in size. Note: potency is the fitted concentration of half-maximal effect. Summed up: as §2
Test [9] is described as follows: qHTS RealTime-Glo MT Cell Viability Assay in HEK293 cells - 24 hour (AID 1224886). For activity change, negative = cytotoxicity: top concentration of the series differs between compounds. Note: nearly all actives have a fitted effect of over 50% in size. Note: potency is the fitted concentration of half-maximal effect. The method in brief: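 Viability tracked continuously by luminescence as live cells reduce a prosubstrate for NanoLuc; HEK293 cells preincubated 5 h, compound-treated at 37 C, and read at 0, 8, 16, 24, 32 and 40 h.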
A short description of test [10]: qHTS RealTime-Glo MT Cell Viability Assay in HEK293 cells - 8 hour (AID 1224887). For activity change, negative = cytotoxicity: top concentration of the series differs between compounds. Note: nearly all actives have a fitted effect of over 50% in size. Note: potency is the fitted concentration of half-maximal effect. The method in brief:
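Luminescence readout at each listed time point; HEK293, 600 cells/well, RealTime-Glo MT reagent added with cells; compounds pinned (23 nL in DMSO) after 5 h at 37 C; continuous culture at 37 C.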
In general terms: qHTS replaces the single test concentration by a dilution series.

The results in this text go back to PubChem BioAssay (Tox21).

Unmarked numbers belong to inactive results. Records with an inconclusive call do not appear. The source made the active and inactive calls. Calls come from the whole dose curve; as a rule, active = well fitted curve in the direction sought with a large enough effect in the repeat runs; inconclusive = weak or mixed curves; inactive = no such curve, though single readings can be large; an effect the other way counts as inactive or inconclusive.
% is set by controls: 0 for no effect and ±100 for the full control effect.

`CC(C)=CCC1=C(O)c2ccccc2C(=O)C1=O`: the Potency entry in [1], in test [2], in test [3], in [4], in [5] and in [6] was “inactive” in each case. The Potency result in test [7] and in test [8] was “inactive” each time.
`O=[N+]([O-])c1cccc(C(F)(F)F)c1`: the Potency result in test [1], in [2], in [3], in test [4], in test [5] and in test [9] was “inactive” each time. Also, the Potency entry in test [10] and in [8] was “inactive” each time.
`Nc1cc(Cl)c(O)c(Cl)c1`: the Potency entry in [1], in test [2], in test [3], in test [4], in test [5] and in test [6] was “inactive” in each case. Further, the Potency result in test [8] is “inactive”. Also, in test [10], the Potency was 43.6 µM (active).
`COC(=O)c1ccccc1OC`: the Potency entry in test [1], in [2], in test [3], in test [4], in [5] and in [9] was “inactive” throughout. The Potency entry in [7] and in test [8] was “inactive” each time.
As to `c1ccsc1`, the Potency result in [1], in [2], in [3], in test [4], in test [5] and in test [9] was “inactive” in each case. In addition, the Potency entry in test [10], in test [7] and in test [8] was “inactive” in each case.
Take `c1ccc(SSc2ccccc2)cc1`: the Potency entry in test [1], in test [2], in test [3], in [4], in test [5] and in test [9] was “inactive” in each case. The Potency entry in [10], in test [7] and in test [8] was “inactive” each time.
`C[C@@H](O)[C@H](N)C(=O)O`: the cytotoxicity increase in test [1] was -5.17% [at 15.8 µM]; in test [3] it was 4.24% [at 15.8 µM]; in test [4] it was -5.26% [at 15.8 µM]; in test [8] it was 6.73% [at 15.8 µM]. Also, in [2], the cytotoxicity is 7.45% [at 15.8 µM]. For the same compound, the activity change, negative = cytotoxic in test [5] is -0.0796% [at 15.8 µM]. Also, the activity change, negative = cytotoxicity in test [9] is 0.683% [at 15.8 µM]; in [10], -0.878% [at 15.8 µM]; in test [7] it was 0.322% [at 15.8 µM].
With `CCCC[P+](C)(CCCC)CCCC`, the Potency result in test [1], in [2], in test [3], in test [4], in test [5] and in [10] was “inactive” each time. In addition, the Potency result in test [6], in test [7] and in test [8] was “inactive” each time.
In the case of `Cc1cccc2cccnc12`, the Potency entry in [1], in test [2], in [3], in test [4], in test [5] and in [9] was “inactive” each time. The Potency result in test [10], in test [7] and in test [8] was “inactive” each time.
Turning to `S=C([S-])NCCNC(=S)[S-].S=C([S-])NCCNC(=S)[S-].[Mn+2].[Zn+2]`, the Potency result in test [1], in test [2], in test [3], in test [4], in [5] and in [10] was “inactive” each time. In addition, the Potency entry in test [7] and in test [8] was “inactive” throughout.
`CCC(=O)C(=O)CC`: the Potency entry in [1], in test [2], in [3], in [4], in [5] and in test [10] was “inactive” in each case. Further, the Potency result in test [6], in [7] and in test [8] was “inactive” throughout.
`CCCCCCCCCCCCOCCOCCOCCOCCOCCOCCOCCOCCOCCO`: the Potency in [1] was 10.7 µM (active); in [3] it was 23.9 µM (active); in test [4], 16.9 µM (active); in test [9], 5.35 µM (active); in test [10] it was 10.7 µM (active); in test [6], 12 µM (active). The Potency entry in test [2] and in test [7] was “inactive” each time.
As for `Cc1ccc(-c2ccccc2)cc1`, the Potency entry in [1], in test [2], in [4], in test [5], in test [10] and in test [6] was “inactive” throughout. Moreover, the Potency entry in [7] was “inactive”. Further, the Potency in test [3] was 43.6 µM (active); in [8] it was 49 µM (active).
Turning to `CNc1ccc([N+](=O)[O-])cc1`, the Potency result in test [1], in test [2], in test [3], in [4], in test [5] and in [9] was “inactive” in each case. Besides, the Potency result in [10] and in test [8] was “inactive” each time.
Take `CC(C)(C)c1csc(-c2cc3cc(OCc4ccccc4CC(=O)O)ccc3o2)n1`: the Potency in test [1] and in [3] was 54.9 µM (active) each time. Besides, the Potency result in [2], in test [4] and in [7] was “inactive” throughout.
Take `CCCCC(CC)CN1CN(CC(CC)CCCC)CC(C)(N)C1` (configuration not stated): the Potency in test [1] is 10.7 µM (active); in test [4], 15.1 µM (active); in test [5], 19 µM (active); in [9], 8.49 µM (active); in test [10], 10.7 µM (active); in test [6] it was 13.4 µM (active). Also, the Potency in test [8] was 21.3 µM (active). Besides, the Potency result in test [2] is “inactive”.
For `CCN(CC)C(=O)c1cc(S(=O)(=O)Cc2ccccc2)c(N2CCC(c3ccccc3)CC2)cc1N(CC)CCN(C)C`, the Potency was 19.3 µM (active) in test [1]; 15.3 µM (active) in [3]; 19.3 µM (active) in test [5]; 13.6 µM (active) in [9]; 17.2 µM (active) in test [10]; 19.3 µM (active) in test [8]. For the same compound, the Potency entry in test [2] is “inactive”.
As to `O=C1NC(=O)[C@@H]2CC=CC[C@H]12`, the Potency result in test [1], in test [2], in [4], in test [5], in test [9] and in [10] was “inactive” throughout. For the same compound, the Potency result in test [6], in test [7] and in test [8] was “inactive” each time.
Turning to `C#C[C@]1(O)CC[C@H]2[C@@H]3[C@H](C)CC4=C(CCC(=O)C4)[C@H]3CC[C@@]21C`, the Potency entry in test [1], in [2], in test [4], in test [5], in test [9] and in [10] was “inactive” each time. The Potency entry in test [6], in test [7] and in test [8] was “inactive” each time.
